Over roughly 39,000 sequences, “fluorescence intensity (a.u.)” has its median near 4,300; the highest 2% begin near 39,000. What follows is part of a selection rich in the highest values, with near analogues and random picks from the rest.
Molecular target: T1, OsSMF1 (Oryza sativa, UniProt Q6ZLB0 1-436)
T1 sequence: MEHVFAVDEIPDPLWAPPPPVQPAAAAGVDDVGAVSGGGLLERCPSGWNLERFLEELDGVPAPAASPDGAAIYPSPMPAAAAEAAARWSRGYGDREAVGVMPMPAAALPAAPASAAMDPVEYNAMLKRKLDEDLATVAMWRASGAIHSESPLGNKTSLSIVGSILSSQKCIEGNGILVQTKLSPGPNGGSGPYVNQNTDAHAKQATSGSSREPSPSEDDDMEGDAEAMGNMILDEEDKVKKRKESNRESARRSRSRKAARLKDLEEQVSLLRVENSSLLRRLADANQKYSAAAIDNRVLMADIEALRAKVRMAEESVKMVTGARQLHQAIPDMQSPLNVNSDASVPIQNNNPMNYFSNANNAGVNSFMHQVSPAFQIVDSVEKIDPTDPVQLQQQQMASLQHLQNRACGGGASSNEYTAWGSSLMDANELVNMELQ
Experiment: protein-binding microarray (RPBM); PBS, 2% BSA, 51.3 ng/ul salmon testes DNA, 50 uM zinc acetate, 200 nM TF, 25 C, 1 h; high values mean tight binding
Conditions: protein: recombinant; tags: N-terminal polyhistidine and DsRed monomer fusion (pET32a); chain copies: 2; label: CyDye5-dUTP incorporated in the synthesized complementary strand; 3' TTTTT single-stranded linker to array surface; dsDNA, one strand shown
Procedure, shortened: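 Ni–NTA purification followed expression in E. coli BL21-CodonPlus of transcription factors fused N-terminally to a polyhistidine tag and DsRed. At 200 nM in PBS with 2% BSA, salmon testes DNA and 50 µM zinc acetate, the protein was incubated for 1 h at 25 °C with a custom Agilent array that had been primer-extended with Cy5-dUTP and blocked with 2% BSA. After washing, the array was read on an Axon 4000B scanner. The binding signal is per-feature fluorescence intensity in arbitrary units.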

Sequence | binding signal
TTTACCATTGCGGGTGCTCTAATAGGTGGCATGCCATGCGCGGAGTCACCTAGTGCAG | 4740 fluorescence intensity (a.u.)
CGTTGCGCACGTACAGCTCACGCTCAAGTCGTACACATTACGGAGTCACCTAGTGCAG | 3840 fluorescence intensity (a.u.)
TACTTTAAGTACATGTATTAGTCAGCTGATATATACCTCACGGAGTCACCTAGTGCAG | 4310 fluorescence intensity (a.u.)
AGGAATGCATTTGTGGTGGGTGCAGGTGCGCGGGTGGCGACGGAGTCACCTAGTGCAG | 3340 fluorescence intensity (a.u.)
TTGAAATGTTTAAGTTGTTTTAAAATTATTCTATATATTTCGGAGTCACCTAGTGCAG | 37800 fluorescence intensity (a.u.)
ACATCATGCCACATGCTTCCAAGAAGGATCCCATAGATGTCGGAGTCACCTAGTGCAG | 4220 fluorescence intensity (a.u.)
CACAGTGCACGCACGCAGCTACAAAGATGTCGTACGACCACGGAGTCACCTAGTGCAG | 3260 fluorescence intensity (a.u.)
TTTTATGTATGTATTCAAATATTTCGATGTGACGGAATTTCGGAGTCACCTAGTGCAG | 4210 fluorescence intensity (a.u.)
GGGATAAAGAGAGGATGACACGTGGGACCCACATGTCAGCCGGAGTCACCTAGTGCAG | 12400 fluorescence intensity (a.u.)
AAACGTAATCTAATAACAAAACAAATTACAGAACTGTAAACGGAGTCACCTAGTGCAG | 11100 fluorescence intensity (a.u.)
GCACCAGCCAGTCAGCCCACCATTTCAAACGCCACACTCACGGAGTCACCTAGTGCAG | 60800 fluorescence intensity (a.u.)
GCCAGCTGCCACGTGGGACAAAATCGGGGTCAAAACCACCCGGAGTCACCTAGTGCAG | 12700 fluorescence intensity (a.u.)
CAATCCAACCGTCGTCGCGCCGCACACCGGCCACCCACCCCGGAGTCACCTAGTGCAG | 20700 fluorescence intensity (a.u.)
CGAGCCGCCTCCGCCACCGCCGCCTCCTTCCGACCAGCCGCGGAGTCACCTAGTGCAG | 3530 fluorescence intensity (a.u.)
GCAAAATGTCAGGCCGACACAACCCGTCATACTCTTCATGCGGAGTCACCTAGTGCAG | 3480 fluorescence intensity (a.u.)
CAGTGCCGACTGCCGAGGCAGAGAGGCAGACAAAGTGACACGGAGTCACCTAGTGCAG | 54900 fluorescence intensity (a.u.)
CAAAAGCCTCGCCGCGCACCACCACCCAGCTCTCTCCACTCGGAGTCACCTAGTGCAG | 3640 fluorescence intensity (a.u.)
ACCGGGTTCCACATGTCATACACACATTACGTCTTGGAGTCGGAGTCACCTAGTGCAG | 4450 fluorescence intensity (a.u.)
GTTTTGGTATTGGCTATAAAATGACATGGATGTTATTGGACGGAGTCACCTAGTGCAG | 4760 fluorescence intensity (a.u.)
TATGGAGTTTACTATTCTCCTGATTATTACAAAATTTATACGGAGTCACCTAGTGCAG | 30000 fluorescence intensity (a.u.)
ACATGCAAAGATGCCACATCATCATCCACTATCACTAATTCGGAGTCACCTAGTGCAG | 17600 fluorescence intensity (a.u.)
ACACTATTAATTGTTTTATTAGGTTTCAGACGTTATTTTGCGGAGTCACCTAGTGCAG | 3150 fluorescence intensity (a.u.)
ACCACTGTTTGTGGAGTGTGTGCACACACCACCTCCGATGCGGAGTCACCTAGTGCAG | 3810 fluorescence intensity (a.u.)
GTAACTAAAGATACAAAATTATTAGTGTAACCGGAGGCATCGGAGTCACCTAGTGCAG | 34600 fluorescence intensity (a.u.)
CCCCAGAAAGTCCCCATATTTCTAGGAACTTCCGTTCTAGCGGAGTCACCTAGTGCAG | 13900 fluorescence intensity (a.u.)
ACCTCCGGCCCACGGACGCGACGCGCTTACACACATGGCCCGGAGTCACCTAGTGCAG | 3580 fluorescence intensity (a.u.)
CGGCTCCGCCGCACTTGCTCGGCCGTCCACGCCGGCACGGCGGAGTCACCTAGTGCAG | 3640 fluorescence intensity (a.u.)

Sequence | binding signal
ATTCACTGATAATAGAGACCCACACGTTAGTATTGGAGTACGGAGTCACCTAGTGCAG | 3140 fluorescence intensity (a.u.)
ATATGAGATATTTCATATGCTGTTTATTGCTGCTGCCAGACGGAGTCACCTAGTGCAG | 6080 fluorescence intensity (a.u.)
TCAGTAGTTGCTTCTCGCAACGTCACAGGCTTTAGATGCACGGAGTCACCTAGTGCAG | 44200 fluorescence intensity (a.u.)
TAAAATAGTTTTAAAACTTTAAGTTGAAAGTAAATACTTTCGGAGTCACCTAGTGCAG | 27900 fluorescence intensity (a.u.)
GATCGACGGCGACGCCCCTGGAAGGAGCGGAATAGACCACCGGAGTCACCTAGTGCAG | 46700 fluorescence intensity (a.u.)
GCTTTGGGCTATAATTGGGCCATTTGTCGTCAGCTCTTGGCGGAGTCACCTAGTGCAG | 3230 fluorescence intensity (a.u.)
CTTCAGTTATGTTAATTACATGTCATTTGTTTTGTTACAACGGAGTCACCTAGTGCAG | 4920 fluorescence intensity (a.u.)
GATCAGATCGCACGCTGAGACGTATAGACGACGTGGGTCCCGGAGTCACCTAGTGCAG | 4650 fluorescence intensity (a.u.)
AACCACCCTCCGCCGCCGCCGCCGCTCGCCGTAGTCACCTCGGAGTCACCTAGTGCAG | 3180 fluorescence intensity (a.u.)
GAGGTGTACCACTAAGTGTGTACGTGTATAGTGGGGCGTGCGGAGTCACCTAGTGCAG | 7420 fluorescence intensity (a.u.)
CACGGACGCAAGGGGCCTGCTAAGCCTCTACAACGCAGCGCGGAGTCACCTAGTGCAG | 41800 fluorescence intensity (a.u.)
AGTGCTTTATCACACAGAATCAATACCCAAGAAGCATATGCGGAGTCACCTAGTGCAG | 41000 fluorescence intensity (a.u.)
TACCTTACCTGTACGGCAGGCATGCATGTTACTCCAGTAGCGGAGTCACCTAGTGCAG | 39800 fluorescence intensity (a.u.)
CGTCCACGTCCATCTCCGCCGCTGACAGCACCAGCTCTTCCGGAGTCACCTAGTGCAG | 5020 fluorescence intensity (a.u.)
CAACACCCGTCCGCCAGAGAAGACCATCGTGACGCCACTCCGGAGTCACCTAGTGCAG | 4880 fluorescence intensity (a.u.)
TGGTAAGGTTGAAAATGGCATCAAAGTGAACAGGCCCTCACGGAGTCACCTAGTGCAG | 22200 fluorescence intensity (a.u.)
CACATAAATAATAATAAAATGTGGGACCCACGTGGGCCCCCGGAGTCACCTAGTGCAG | 10400 fluorescence intensity (a.u.)
CCGCACGCGCTCCCTTCACCCACCTCGATCGAGCTCCATGCGGAGTCACCTAGTGCAG | 3570 fluorescence intensity (a.u.)
AGACACTTTTGCAGGGATTGCTCAGACTTAGTTTCAGAGTCGGAGTCACCTAGTGCAG | 3940 fluorescence intensity (a.u.)
CGCAGCACGCACGCACGCAGACACGCCCACGCGTTGCGGCCGGAGTCACCTAGTGCAG | 3550 fluorescence intensity (a.u.)
CCGCGCCGTCCCTCCTGACGCGGCGTCTCGCCGCCGCCGCCGGAGTCACCTAGTGCAG | 3780 fluorescence intensity (a.u.)
CTATCCGTCCAAATTAGGCTATCTCTAAAGATTAACTAACCGGAGTCACCTAGTGCAG | 41000 fluorescence intensity (a.u.)
ACGAAACCGCACAAAAGCCGGTGAATTTTCCCGTAATTTGCGGAGTCACCTAGTGCAG | 8780 fluorescence intensity (a.u.)
ATTGATGTGAAGAACAAATAGTCAATATTATTCTGTATATCGGAGTCACCTAGTGCAG | 16900 fluorescence intensity (a.u.)
TGAAATGCTATGTTGGTCCAGACTTCCGCTACGAAGGAGACGGAGTCACCTAGTGCAG | 65100 fluorescence intensity (a.u.)
CTCGGGGTTAAGCAGAGGTTATCGTCCCCGCCGCAGGTTACGGAGTCACCTAGTGCAG | 4020 fluorescence intensity (a.u.)
CCTCGTCCGCCTTGGTCTTCTTCCAGCCGAGGAGCAACCGCGGAGTCACCTAGTGCAG | 48200 fluorescence intensity (a.u.)

From publication PMC7819943, “Rice protein-binding microarrays: a tool to detect cis-acting elements near promoter regions in rice”
